Records with an inconclusive call do not appear. Calls of active or inactive are those of the source. Rule for the calls, unless noted: active = hit-call score of the fitted dose curve at least 0.9, where 1 is the maximum; inactive = score below 0.9.

The target of assay [1] is Nuclear respiratory factor 1 (Homo sapiens) (UniProt Q16656). Briefly: ATG_NRF1_CIS: Attagene CIS-FACTORIAL HepG2 Assay for human Nuclear Respiratory Factor 1 (NRF1) Orphan Gene (AID 2282987). The following applies: HepG2 NRF1 cis-element reporter, Attagene multiplex; actives raise or lower the signal. In a few lines:
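Endogenous NRF1-driven reporter transcription measured in transiently transfected human HepG2 liver cells. Readout: reporter mRNA by RT-PCR and capillary electrophoresis with fluorescence detection, 24 h post-dosing. Gain or loss of signal fitted relative to DMSO baseline.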

Assay [2] in a line: ATG_NFI_CIS: Attagene CIS-FACTORIAL HepG2 Assay for human Nuclear Factor I (NFI) (AID 2282989). The following applies: HepG2 cis-regulatory reporter, NFI response element transcription; actives raise or lower the signal. In a few lines:
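After transient transfection of HepG2 with cis-promoter reporter constructs and 24 h dosing, RNA is reverse-transcribed, amplified, 6-FAM end-labelled and HpaI-digested before capillary analysis. Bidirectional curve fitting against DMSO.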

Assay [3] deals with Myc proto-oncogene protein (Homo sapiens) (UniProt P01106). The assay is described as follows: ATG_Myc_CIS: Attagene CIS-FACTORIAL HepG2 Assay for human Myelocytomatosis (Myc) Proto-Oncogene Transcription Factor (AID 2282990). As to conditions: HepG2, Attagene cis-reporter transcription factor activity; actives raise or lower the signal. The method in brief: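 Cells of the HepG2 human liver line bear multiple cis-driven reporter transcription units. Reporter mRNA after 24 h exposure is reverse-transcribed, amplified, labelled and resolved by capillary electrophoresis, with gain- or loss-of-signal fitting relative to DMSO.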

Assay [4] in a line: ATG_NF_kB_CIS: Attagene CIS-FACTORIAL HepG2 Assay for human Nuclear Factor Kappa B (NF-kB) (AID 2282991). The following applies: HepG2 Attagene cis-factorial NF-kB reporter mRNA; actives raise or lower the signal. In a few lines: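 Read-out: reporter transcript levels quantified by RT-PCR plus capillary electrophoresis of 6-FAM-labelled, HpaI-cut fragments. Transfected HepG2 cells, 24 h compound exposure, endogenous NF-kB-driven cis element; gain or loss scored versus DMSO.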

A short description of assay [5]: ATG_NRF2_ARE_CIS: Attagene CIS-FACTORIAL HepG2 Assay for human Nuclear Factor Erythroid 2 Related Factor 2 (NFR2) response to Antioxidant Response Elements (ARE) (AID 2282992). The following applies: HepG2 Attagene ARE/NRF2 reporter, transcription factor activity; actives raise or lower the signal. In a few lines: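 Endogenous transcription factor activity in human liver HepG2 cells is tracked via a cis-element-driven reporter within a multiplexed set. mRNA induction is read by RT-PCR and capillary electrophoresis after 24 h, with DMSO as baseline.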

A short description of assay [6]: ATG_Oct_MLP_CIS: Attagene CIS-FACTORIAL HepG2 Assay for human Octamer-Binding Transcription Factor (Oct) (AID 2282993). As to conditions: HepG2 Attagene cis-factorial Oct reporter, mRNA; actives raise or lower the signal. The method in brief:
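Cells of the HepG2 line express promoter-controlled reporter sequences whose mRNA levels, after 24 h treatment, are measured by RT-PCR and capillary electrophoresis. Increases and decreases are scored relative to DMSO.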

Assay [7] can be described thus: BSK_3C_TissueFactor: BioMAP Diversity Plus: 3C Assay for Tissue Factor Biomarker Activity (AID 2282997). As to conditions: BioMAP 3C HUVEC, tissue factor biomarker readout; actives raise or lower the signal. The method in brief: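 After a 24 h chemical exposure of primary human umbilical vein endothelial cells, Tissue Factor levels were quantified by ELISA.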
A short description of assay [8]: BSK_3C_uPAR: BioMAP Diversity Plus: 3C Assay for Urokinase-type plasminogen activator receptor (uPAR) Biomarker Activity (AID 2282998). As to conditions: BioMAP 3C HUVEC, uPAR biomarker ELISA; actives raise or lower the signal. In a few lines: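 Endothelial primary cells of human umbilical vein origin received test chemical; 24 h later uPAR was assayed by ELISA. Fitting was bidirectional, DMSO as negative control.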
On the technique in general: An ELISA detects its analyte on a solid surface through an enzyme-linked reagent.

Assay [9] is described as follows: BSK_3C_VCAM1: BioMAP Diversity Plus: 3C Assay for Vascular cell adhesion molecule 1 (VCAM1) Biomarker Activity (AID 2282999). As to conditions: BioMAP 3C HUVEC, VCAM1 ELISA, cytokine-stimulated; actives raise or lower the signal. The method in brief:
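Activity fitted in both directions relative to DMSO, with ELISA measurement of the surface marker on primary HUVEC (3C) at 24 h post-treatment; parallel SRB staining (0.1% SRB, TCA-fixed, 560 nm) flagged overt cytotoxicity.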

A short description of assay [10]: BSK_4H_Eotaxin3: BioMAP Diversity Plus: 4H Assay for Eotaxin 3 Biomarker Activity (AID 2283000).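 Note: CCL26 protein level quantified by ELISA in parallel with SRB cytotoxicity check.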 As to conditions: primary human endothelial cells (HUVEC); actives raise or lower the signal. The method in brief:
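Chemicals were added to human umbilical vein endothelium cultures, and Eotaxin-3 was quantified by ELISA at 24 h. Values were derived by bidirectional fitting with DMSO serving as negative control and activity baseline.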

The target of assay [11] is human Peroxisome Proliferator-activated Receptor alpha (PPARa), PPARA (gene 5465) (UniProt Q07869). The assay is described as follows: ATG_PPARa_TRANS: Attagene TRANS-FACTORIAL HepG2 Assay for human Peroxisome Proliferator-activated Receptor alpha (PPARa) (AID 2283001; active = hit-call score of the fitted dose curve at least 0.9, where 1 is the maximum). The method in brief: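 Reporter transcripts quantified by RT-PCR plus capillary electrophoresis after 24 h treatment, fitted upward relative to DMSO. Cells: human HepG2 transiently carrying multiple GAL4-UAS reporter units driven by NR-Gal4 chimeras.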

The target of assay [12] is human Peroxisome Proliferator-activated Receptor delta (PPARd), PPARD (gene 5467) (UniProt Q03181). The assay is described as follows: ATG_PPARd_TRANS: Attagene TRANS-FACTORIAL HepG2 Assay for human Peroxisome Proliferator-activated Receptor delta (PPARd) (AID 2283002; active = hit-call score of the fitted dose curve at least 0.9, where 1 is the maximum). The method in brief: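 Cell-based TRANS reporter: HepG2, transient MRTU transfection, 24 h exposure. Readout = reporter mRNA (RT-PCR/CE, 6-FAM). Gain-of-signal fit vs DMSO control.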

Read-out in assay [13]: Intercellular Adhesion Molecule 1 (ICAM1), ICAM1 (gene 3383)
Briefly: BSK_3C_ICAM1: BioMAP Diversity Plus: 3C Assay for Intercellular Adhesion Molecule 1 (ICAM1) Biomarker Activity (AID 2283003). As to conditions: primary human endothelial cells (HUVEC); actives raise or lower the signal. The method in brief: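 Chemicals are dosed onto primary human umbilical vein endothelium (3C system). After 24 h, ICAM-1 is measured by ELISA, and responses are fitted bidirectionally relative to DMSO.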

A short description of assay [14]: BSK_3C_Proliferation: Cell Proliferation Assessment in the BioMAP Diversity Plus: 3C Assay (AID 2283006). The following applies: primary human endothelial cells (HUVEC). In a few lines: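 Cells (human umbilical vein endothelial, sub-confluent) receive test chemical; after 48 h they are fixed in 10% trichloroacetic acid, stained with 0.1% SRB and read at 560 nm. Activity is referenced to DMSO, fitting increases and decreases.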

In assay [15] the target is Peroxisome proliferator-activated receptor gamma (Homo sapiens) (UniProt P37231). The assay is described as follows: ATG_PPARg_TRANS: Attagene TRANS-FACTORIAL HepG2 Assay for human Peroxisome Proliferator-activated Receptor-gamma (PPARg) (AID 2283007; active = hit-call score of the fitted dose curve at least 0.9, where 1 is the maximum). The method in brief:
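Read-out: reporter mRNA induction, detected by fluorescence after RT-PCR and capillary electrophoresis. Transiently transfected human HepG2 liver cells carrying a chimeric NR-Gal4 construct were dosed for 24 h; activity was fitted upward relative to DMSO.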

The target of assay [16] is Nuclear receptor subfamily 1 group I member 2 (Homo sapiens) (UniProt O75469). The assay is described as follows: ATG_PXR_TRANS: Attagene TRANS-FACTORIAL HepG2 Assay for human Pregnane X Receptor (PXR) (AID 2283008; active = hit-call score of the fitted dose curve at least 0.9, where 1 is the maximum). In a few lines:
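HepG2 transfected (FuGene 6) with GAL4-UAS reporter units + PXR-Gal4 chimera; dosed 24 h. Total RNA → oligo(dT) RT → PCR → 6-FAM primer extension → HpaI cut → CE. Gain-of-signal vs DMSO.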

Assay [17] addresses human Retinoic Acid Receptor beta (RARb), RARB (gene 5915) (UniProt P10826). The assay is described as follows: ATG_RARb_TRANS: Attagene TRANS-FACTORIAL HepG2 Assay for human Retinoic Acid Receptor beta (AID 2283004; active = hit-call score of the fitted dose curve at least 0.9, where 1 is the maximum). In a few lines:
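Transient transfection of HepG2 with multiple reporter units → chemical dosing, 24 h → total RNA isolation → RT with oligo(dT) → reporter-specific PCR, 6-FAM primer extension, HpaI digest → capillary electrophoresis. Positive direction vs DMSO control.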

The target in assay [18] is Retinoic acid receptor alpha (Homo sapiens) (UniProt P10276). Briefly: ATG_RARa_TRANS: Attagene TRANS-FACTORIAL HepG2 Assay for human Retinoic Acid Receptor alpha (RARa) (AID 2283005; active = hit-call score of the fitted dose curve at least 0.9, where 1 is the maximum). The method in brief: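 Reporter transcripts, measured by RT-PCR with fluorescent labeling and capillary electrophoresis after 24 h dosing, reflect activity of an exogenous human RARa–GAL4 fusion in transiently transfected HepG2. Fitted for increase relative to DMSO.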

In assay [19] the target is human Retinoic Acid Receptor gamma (RARg), RARG (gene 5916) (UniProt P13631). The assay is described as follows: ATG_RARg_TRANS: Attagene TRANS-FACTORIAL HepG2 Assay for human Retinoic Acid Receptor gamma (RARg) (AID 2283009; active = hit-call score of the fitted dose curve at least 0.9, where 1 is the maximum). In a few lines:
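TRANS format measured activity of exogenous NR-GAL4 fusion (RARg) in transfected HepG2 liver cells after 24 h dosing. Induced reporter RNA was detected by RT-PCR/capillary electrophoresis fluorescence, analysed in the positive direction against DMSO.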

Nuclear respiratory factor 1 (Homo sapiens), sequence (Q16656 whole entry, looked up): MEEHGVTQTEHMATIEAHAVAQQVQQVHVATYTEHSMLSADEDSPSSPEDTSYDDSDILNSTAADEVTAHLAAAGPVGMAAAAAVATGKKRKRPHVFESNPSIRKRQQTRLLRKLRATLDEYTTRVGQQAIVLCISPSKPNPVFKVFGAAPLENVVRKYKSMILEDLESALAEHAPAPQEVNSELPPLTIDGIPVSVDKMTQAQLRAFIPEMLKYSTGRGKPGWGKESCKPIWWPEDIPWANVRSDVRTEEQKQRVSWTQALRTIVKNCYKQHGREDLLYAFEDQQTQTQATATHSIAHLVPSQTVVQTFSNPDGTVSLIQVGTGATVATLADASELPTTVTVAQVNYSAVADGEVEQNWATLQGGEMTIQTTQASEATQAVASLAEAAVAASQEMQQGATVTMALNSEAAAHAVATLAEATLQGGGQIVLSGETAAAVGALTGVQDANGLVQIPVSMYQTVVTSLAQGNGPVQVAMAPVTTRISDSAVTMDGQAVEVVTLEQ
Peroxisome proliferator-activated receptor gamma (Homo sapiens), sequence (P37231 whole entry, looked up, the tested form may be a part): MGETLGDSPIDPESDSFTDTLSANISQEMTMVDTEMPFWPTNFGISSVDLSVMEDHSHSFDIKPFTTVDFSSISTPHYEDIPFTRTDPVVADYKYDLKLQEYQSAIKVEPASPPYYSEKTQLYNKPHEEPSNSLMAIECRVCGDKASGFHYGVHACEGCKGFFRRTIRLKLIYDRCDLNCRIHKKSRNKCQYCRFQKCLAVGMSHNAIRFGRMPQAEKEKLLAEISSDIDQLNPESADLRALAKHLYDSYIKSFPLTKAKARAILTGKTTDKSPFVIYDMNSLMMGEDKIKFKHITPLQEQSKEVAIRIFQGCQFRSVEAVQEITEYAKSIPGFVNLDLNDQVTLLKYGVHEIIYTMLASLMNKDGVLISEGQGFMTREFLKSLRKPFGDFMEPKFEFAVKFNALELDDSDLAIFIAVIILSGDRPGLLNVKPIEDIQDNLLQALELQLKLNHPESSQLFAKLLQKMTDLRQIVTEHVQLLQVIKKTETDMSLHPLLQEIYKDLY
human Peroxisome Proliferator-activated Receptor alpha (PPARa), PPARA (gene 5465), sequence (Q07869 whole entry, looked up, the tested form may be a part): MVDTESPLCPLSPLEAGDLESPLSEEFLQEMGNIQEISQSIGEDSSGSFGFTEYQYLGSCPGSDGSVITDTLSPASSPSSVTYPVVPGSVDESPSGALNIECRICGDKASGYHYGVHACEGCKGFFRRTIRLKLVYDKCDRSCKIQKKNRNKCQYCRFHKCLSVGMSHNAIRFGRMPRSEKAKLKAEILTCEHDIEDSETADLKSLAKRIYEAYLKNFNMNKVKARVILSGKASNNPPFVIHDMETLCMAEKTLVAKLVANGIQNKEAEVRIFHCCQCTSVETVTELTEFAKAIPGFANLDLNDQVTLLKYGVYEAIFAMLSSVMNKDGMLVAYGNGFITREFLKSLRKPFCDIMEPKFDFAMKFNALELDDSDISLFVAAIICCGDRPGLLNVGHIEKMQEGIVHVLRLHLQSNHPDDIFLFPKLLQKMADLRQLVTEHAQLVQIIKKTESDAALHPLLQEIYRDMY
Nuclear receptor subfamily 1 group I member 2 (Homo sapiens), sequence (O75469 whole entry, looked up, the tested form may be a part): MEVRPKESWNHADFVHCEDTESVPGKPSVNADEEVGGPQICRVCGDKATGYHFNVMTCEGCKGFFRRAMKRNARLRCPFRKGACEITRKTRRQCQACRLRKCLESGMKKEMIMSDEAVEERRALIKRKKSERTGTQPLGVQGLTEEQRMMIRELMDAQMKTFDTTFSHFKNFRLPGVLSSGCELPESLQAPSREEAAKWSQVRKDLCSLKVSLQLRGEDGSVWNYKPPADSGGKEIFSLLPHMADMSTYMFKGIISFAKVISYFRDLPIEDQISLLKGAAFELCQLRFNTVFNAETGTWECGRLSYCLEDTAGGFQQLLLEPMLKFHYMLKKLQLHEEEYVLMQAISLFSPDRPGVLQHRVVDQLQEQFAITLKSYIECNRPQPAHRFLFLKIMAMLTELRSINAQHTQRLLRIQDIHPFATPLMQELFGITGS
Myc proto-oncogene protein (Homo sapiens), sequence (P01106 whole entry, looked up): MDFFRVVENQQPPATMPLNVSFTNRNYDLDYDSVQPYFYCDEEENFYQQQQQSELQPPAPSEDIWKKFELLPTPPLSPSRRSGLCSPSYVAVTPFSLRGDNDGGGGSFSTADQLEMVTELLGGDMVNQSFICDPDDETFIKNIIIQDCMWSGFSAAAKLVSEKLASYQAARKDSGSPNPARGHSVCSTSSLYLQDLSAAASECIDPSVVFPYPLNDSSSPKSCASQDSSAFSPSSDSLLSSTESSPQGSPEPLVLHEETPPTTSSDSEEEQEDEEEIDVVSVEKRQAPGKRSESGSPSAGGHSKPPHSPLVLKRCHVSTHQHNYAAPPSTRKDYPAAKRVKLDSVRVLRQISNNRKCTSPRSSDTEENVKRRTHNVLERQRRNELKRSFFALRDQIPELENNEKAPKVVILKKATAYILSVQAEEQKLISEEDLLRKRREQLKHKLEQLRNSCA
human Peroxisome Proliferator-activated Receptor delta (PPARd), PPARD (gene 5467), sequence (Q03181 whole entry, looked up): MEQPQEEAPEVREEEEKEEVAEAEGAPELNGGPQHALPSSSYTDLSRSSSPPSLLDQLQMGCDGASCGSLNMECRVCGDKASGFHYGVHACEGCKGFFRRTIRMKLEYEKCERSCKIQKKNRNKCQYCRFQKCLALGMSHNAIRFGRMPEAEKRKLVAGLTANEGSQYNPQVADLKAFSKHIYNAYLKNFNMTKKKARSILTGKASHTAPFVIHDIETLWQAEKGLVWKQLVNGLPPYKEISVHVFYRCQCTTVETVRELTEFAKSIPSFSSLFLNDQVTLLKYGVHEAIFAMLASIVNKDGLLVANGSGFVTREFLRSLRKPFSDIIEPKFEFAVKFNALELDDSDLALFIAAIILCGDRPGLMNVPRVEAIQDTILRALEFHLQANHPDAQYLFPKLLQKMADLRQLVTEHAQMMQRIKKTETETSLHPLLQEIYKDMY
human Retinoic Acid Receptor beta (RARb), RARB (gene 5915), sequence (P10826 whole entry, looked up): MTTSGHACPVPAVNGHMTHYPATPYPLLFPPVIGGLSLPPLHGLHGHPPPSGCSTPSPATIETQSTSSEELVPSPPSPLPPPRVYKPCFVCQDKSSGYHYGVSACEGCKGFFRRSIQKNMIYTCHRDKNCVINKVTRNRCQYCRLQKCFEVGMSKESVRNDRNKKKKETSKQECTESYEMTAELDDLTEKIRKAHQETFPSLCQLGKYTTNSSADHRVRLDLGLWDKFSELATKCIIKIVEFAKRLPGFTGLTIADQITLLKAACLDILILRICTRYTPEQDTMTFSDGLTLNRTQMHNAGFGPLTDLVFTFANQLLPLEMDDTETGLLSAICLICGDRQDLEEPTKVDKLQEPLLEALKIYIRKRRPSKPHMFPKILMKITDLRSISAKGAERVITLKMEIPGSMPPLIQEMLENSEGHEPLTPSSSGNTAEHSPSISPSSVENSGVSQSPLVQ
human Retinoic Acid Receptor gamma (RARg), RARG (gene 5916), sequence (P13631 whole entry, looked up, the tested form may be a part): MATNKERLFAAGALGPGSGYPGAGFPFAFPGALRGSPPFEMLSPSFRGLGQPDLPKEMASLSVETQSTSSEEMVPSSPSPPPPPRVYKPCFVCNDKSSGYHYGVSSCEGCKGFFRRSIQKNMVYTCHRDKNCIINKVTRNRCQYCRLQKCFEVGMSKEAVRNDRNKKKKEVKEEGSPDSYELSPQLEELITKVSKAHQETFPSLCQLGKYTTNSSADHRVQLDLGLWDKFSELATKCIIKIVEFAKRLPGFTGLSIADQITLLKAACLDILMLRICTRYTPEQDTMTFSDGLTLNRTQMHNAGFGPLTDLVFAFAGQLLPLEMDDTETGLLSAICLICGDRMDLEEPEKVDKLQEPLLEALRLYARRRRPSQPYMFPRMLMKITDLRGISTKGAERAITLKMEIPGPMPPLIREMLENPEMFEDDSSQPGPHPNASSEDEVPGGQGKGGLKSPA
Retinoic acid receptor alpha (Homo sapiens), sequence (P10276 whole entry, looked up, the tested form may be a part): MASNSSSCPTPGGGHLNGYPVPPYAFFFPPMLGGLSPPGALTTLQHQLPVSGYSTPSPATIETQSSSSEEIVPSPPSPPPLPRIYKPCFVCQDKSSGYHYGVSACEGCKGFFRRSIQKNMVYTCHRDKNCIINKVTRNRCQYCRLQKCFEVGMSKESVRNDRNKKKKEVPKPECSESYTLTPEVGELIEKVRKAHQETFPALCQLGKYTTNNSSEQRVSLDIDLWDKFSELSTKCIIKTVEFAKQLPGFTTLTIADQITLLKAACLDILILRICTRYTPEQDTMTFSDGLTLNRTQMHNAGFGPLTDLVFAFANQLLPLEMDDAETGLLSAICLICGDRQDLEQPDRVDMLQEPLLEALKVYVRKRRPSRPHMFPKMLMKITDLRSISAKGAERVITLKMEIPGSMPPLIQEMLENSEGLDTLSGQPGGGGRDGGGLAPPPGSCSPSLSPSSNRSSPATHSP

By AC50 is commonly meant the concentration at which the activity in the assay is half-maximal. On to `O=S(=O)(O)CCC(F)(F)C(F)(F)C(F)(F)C(F)(F)C(F)(F)C(F)(F)C(F)(F)C(F)(F)F`, for which the compound was classed as inactive in assay [1], in assay [2], in assay [3], in assay [4], in [6] and in assay [7]. In addition, the result in assay [8], in [9], in assay [10], in assay [11], in assay [12] and in assay [13] was inactive. The outcome in [14], in [15] and in assay [16] was inactive. Moreover, the AC50 in [5] was 91.8 µM (active).
As to `O=c1[nH]cccc1O`, the result in assay [1], in assay [2], in [3], in assay [4], in [5] and in assay [6] was inactive. Also, the result in assay [17], in assay [18], in [15] and in assay [19] was inactive.
For `Brc1ccccn1`, the compound was classed as inactive in assay [1], in assay [2], in assay [3], in [4], in assay [5] and in assay [6]. Also, the compound was called inactive in assay [17], in assay [15] and in [16].
Take `CC(C)OC(=O)COc1ccc(Cl)cc1Cl`: the outcome in [1], in [2], in assay [3], in [4], in [5] and in assay [6] was inactive. The call in [11], in [15], in assay [16] and in assay [19] was inactive.
Take `O=C1OC(=O)c2ccc3c4c(ccc1c24)C(=O)OC3=O`: the compound was classed as inactive in assay [1], in assay [2], in assay [3], in assay [4], in assay [5] and in assay [6]. For the same compound, the result in assay [12], in [15] and in assay [16] was inactive.
For the compound `OCC(F)(F)C(F)(F)C(F)(F)CO`, the outcome in assay [1], in assay [2], in assay [3], in assay [4], in assay [5] and in [6] was inactive. Further, the result in assay [7], in assay [8], in [9], in [10], in [11] and in assay [12] was inactive. For the same compound, the result in assay [13] and in assay [14] was inactive.

Values taken from PubChem BioAssay (EPA / NIEHS).
